Screens deposited in PubChem by National Center for Advancing Translational Sciences (NCATS).
Rows were chosen to be rich in hits. Some 19% of all compounds tested hit in one or more screens of this group.
TDP1 block: inhibitors of human tyrosyl-DNA phosphodiesterase TDP1; Potency, µM (doses to about 130 µM), inactives show top-dose activity change, negative = inhibition, most hits filed as inhibitors; hit rate 0.28% among 350,000; recombinant TDP1, AlphaScreen DNA substrate cleavage; AID 485290; Q9NUW8; further: nearly all actives have a fitted effect of over 40% in size
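AlphaScreen read-out: signal falls as enzyme removes the 3' tyrosine-FITC from a 5'-biotinylated DNA oligo (15 nM, 5 min, RT). Enzyme was E. coli-made recombinant Tdp1 at 1 nM, exposed to compound for 15 min beforehand; beads 10 ug/ml, 10 min.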
DT40 TDP1 CPT: growth inhibition of DT40 Tdp1-/-;hTDP1 cells with camptothecin (screen for TDP1 inhibitors); chicken DT40 Tdp1-/-;hTDP1 cells + 20 nM CPT, ATP luminescence, 48 h; Potency, µM (doses to about 46.2 µM), for the others: at the highest dose activity change, negative = growth inhibition, hits mostly inhibitors; hit rate 12% among 420,000; further: nearly all actives have a fitted effect of over 55% in size
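Cell growth measured by CellTiter-Glo luminescence after a minimum 48 h, 37 C compound exposure with 20 nM CPT in Tdp1-knockout DT40 cells stably expressing hTDP1, seeded 400/well; qHTS titration format.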
DT40 TDP1 no CPT: qHTS for Inhibitors of human tyrosyl-DNA phosphodiesterase 1 (TDP1): qHTS in cells in absence of CPT; DT40 Tdp1-/- hTDP1 cells, no CPT, ATP luminescence, 48 h; Potency, µM (doses to about 46.2 µM), without a hit: top-dose activity change, negative = growth inhibition, most hits filed as inhibitors; hit rate 15% among 420,000; AID 686978, 2013; further: nearly all actives have a fitted effect of over 55% in size
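Chicken DT40 Tdp1-/- cells stably complemented with human TDP1 were seeded at 400 cells/well with DMSO in place of 20 nM camptothecin. After compound pinning, cells grew at least 48 hr at 37 °C; viability read by CellTiter-Glo luminescence.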
Gal4-VP16 FLuc: inhibits Gal4-VP16 luciferase reporter, ROR gamma counter-screen; Drosophila S2 Gal4-VP16 UAS-luciferase, luminescence, 20 h; hit rate 3.5% among 310,000; Potency, µM (top dose mostly 53.6 µM), inactives show at the highest dose activity, negative = inhibition, most hits filed as inhibitors;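 further: Gal4-VP16 expression switched on by copper sulfate through the metallothionein promoter; nearly all actives have a fitted effect of over 50% in size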
RORgamma inh: blocks mouse ROR gamma transcriptional activity. P51450. Drosophila S2 Gal4-RORgamma UAS-luciferase reporter, 20 h. Potency, µM (doses to about 53.6 µM), without a hit: top-dose activity change, negative = inhibition, hits mostly inhibitors. hit rate 5.4% among 310,000. AID 2551; further: nearly all actives have a fitted effect of over 60% in size
Target sequence (P51450 whole entry, looked up, the tested form may be a part): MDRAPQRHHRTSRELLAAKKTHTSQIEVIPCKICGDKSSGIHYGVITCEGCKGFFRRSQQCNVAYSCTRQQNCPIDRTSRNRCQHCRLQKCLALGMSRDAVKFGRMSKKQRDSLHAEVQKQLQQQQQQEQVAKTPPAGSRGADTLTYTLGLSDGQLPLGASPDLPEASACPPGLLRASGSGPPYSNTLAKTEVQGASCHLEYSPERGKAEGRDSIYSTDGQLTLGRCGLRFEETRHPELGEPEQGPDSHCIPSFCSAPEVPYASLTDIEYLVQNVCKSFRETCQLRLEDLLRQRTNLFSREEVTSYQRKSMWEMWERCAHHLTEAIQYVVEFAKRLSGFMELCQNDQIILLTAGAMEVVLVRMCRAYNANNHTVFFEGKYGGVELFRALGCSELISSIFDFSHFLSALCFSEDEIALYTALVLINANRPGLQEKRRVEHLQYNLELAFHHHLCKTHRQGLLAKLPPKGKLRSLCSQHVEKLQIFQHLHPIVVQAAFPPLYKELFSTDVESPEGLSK
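ROR gamma transcriptional activity was tracked as Gal4-UAS luciferase output in stably transfected Drosophila Schneider cells, with compound added 1 hr before 700 uM copper sulfate induction and a 20 hr ambient-temperature incubation.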
Numbers without * were called inactive; ? = inconclusive; / = no result shown; [ ] = remark or other dose. The call rests on the fitted dose curve; in most records, active means well fitted curve in the direction sought with a large enough effect; inconclusive means small, poorly fitted or top-dose-only effect, or another doubt; inactive means no such curve, though single readings can be large; an effect the other way counts as inactive or inconclusive. On the % scale 0 is the no-effect control and ±100 the full control effect; potency means the concentration at half of the fitted maximal effect.

SMILES | TDP1 block | DT40 TDP1 CPT | DT40 TDP1 no CPT | Gal4-VP16 FLuc | RORgamma inh
CCOC(=O)c1cnc2c(ccc3ccccc32)c1Nc1cccc(OC)c1 | 0%[12.3 µM] | ? | 26µM* | / | /
CCCCOCC(O)CCc1n[nH]c(=S)n1-c1ccccc1 (centres undefined) | / | -2% | -5% | -6% | -45%
Cc1cc(OCCCn2ccnc2)ccc1C(C)C | 3% | ? | 21µM* | ? | -35%
COc1ccc(CNc2ncncc2-c2cccc(NS(C)(=O)=O)c2)c(OC)c1 | / | -10% | 6% | 11% | ?
Cc1onc(-c2ccccc2)c1C(=O)OCC(=O)N1CCC(C)CC1 | 1% | -12% | 5% | / | /
O=C(CNS(=O)(=O)c1ccccc1)OCC(=O)c1ccc(OC(=O)c2ccccc2)cc1 | 1% | -6% | -2% | -27% | -6%
C[C@H](CO)N1C[C@H](C)[C@@H](CN(C)C(=O)Nc2ccccc2)Oc2c(NC(=O)Cc3ccccc3)cccc2C1=O | 1% | -25% | 5% | / | /
O=C(NCc1ccc(-c2csnn2)cc1)c1cccs1 | 5% | -3% | -8% | -3% | 21%
O=C(OCC(=O)N1CCc2ccccc21)c1ccc[n+]([O-])c1 | 0% | -4% | 2% | 3% | 4%
CC(C)c1ccc(N(CC(=O)N/N=C/c2ccc(OC3CSC3)cc2)S(=O)(=O)c2ccccc2)cc1 | 1% | 23µM* | ? | -7% | 5%
COC(=O)C1(S(=O)(=O)c2cccc3nsnc23)CC1 | 3% | -7% | ? | 24% | -26%
CCCCn1c(N)c(N(CC(C)C)C(=O)COC(=O)c2ccccc2NCCO)c(=O)[nH]c1=O | 0% | -1% | 3% | / | /
CCC1CN(S(=O)(=O)c2cc(-c3onc(C)c3C)ccc2C)c2cc(Cl)ccc2O1 (centres undefined) | 0% | 15µM* | 15µM* | / | /
COc1cc(OC)cc(-n2nc(C(=O)N3CC(C)CC(C)C3)c3ccccc3c2=O)c1 (centres undefined) | 5% | -26% | ? | 6% | ?
Cc1ccc(-n2ncc3c(=O)[nH]c(SCC(=O)N4CC(=O)Nc5ccccc54)nc32)cc1 | 0% | -10% | -8% | / | /
Cc1cc(C)nc(/N=C(\N)Nc2ccc(OCCC(C)C)cc2)n1 | 1% | 9.2µM* | 12µM* | -29% | ?
CCc1ccc(OCC(=O)NC(Cc2c[nH]c3ccccc23)C(=O)O)cc1 (centres undefined) | / | -6% | 3% | / | /
c1ccc(Oc2ccc(-c3cc(NCCc4cccnc4)n4nccc4n3)cc2)cc1 | / | ? | -29% | / | /
Cc1ccc(Cl)cc1NC(=O)CC(O)(C(F)(F)F)C(F)(F)F | -8% | 18µM* | ? | / | -13%[0.365 µM]
c1ccc(-c2csc(Nc3nc(N4CCOCC4)nc(N4CCOCC4)n3)n2)cc1 | 3% | ? | 10µM* | -14% | 2%
CCOC(=O)c1ccc(NC(=O)Nc2cc3c(cc2N2CCCC2)n(C)c(=O)n3C)cc1 | 12% | ? | 23µM* | / | /
CC(C)(C)c1ccc(OCCCn2ccnc2)cc1 | 3% | -3% | ? | 25µM* | -115%
CC1(C)Oc2cc3oc(=O)ccc3cc2C[C@@H]1O | 2% | 24% | -9% | / | /
Cc1cc(C)c(S(=O)(=O)Nc2ccc(N(C)C)cc2)c(C)c1-n1cnnn1 | / | 29µM* | 16µM* | -15% | ?
COc1ccc(NS(=O)(=O)c2ccc(I)cc2)cc1N1CCN(C)CC1 | 13% | 27µM* | 30µM* | -5% | -11%
